Data reported in PubChem BioAssay AID1220 (Sanford-Burnham Center for Chemical Genomics, 2008).
About 1,300 (0.68%) of roughly 190,000 compounds were called active. No stated cut-off is given here; in the data, active means inhibition above about 50%; inactive means the rest. Many of the other results were omitted from the sample, so actives are more common in it than they were.

The compounds below were run against Mannose-6-phosphate isomerase (Homo sapiens) (UniProt P34949) (assay: MPI inhibition at elevated mannose 6-phosphate – biochemical, fluorescence intensity, high mannose 6-phosphate, primary screen (AID 1220)). Settings: recombinant PMI enzyme, coupled fluorescence intensity; at 20 µM; hits give high values.
Sequence of Mannose-6-phosphate isomerase (Homo sapiens) (P34949 whole entry, looked up): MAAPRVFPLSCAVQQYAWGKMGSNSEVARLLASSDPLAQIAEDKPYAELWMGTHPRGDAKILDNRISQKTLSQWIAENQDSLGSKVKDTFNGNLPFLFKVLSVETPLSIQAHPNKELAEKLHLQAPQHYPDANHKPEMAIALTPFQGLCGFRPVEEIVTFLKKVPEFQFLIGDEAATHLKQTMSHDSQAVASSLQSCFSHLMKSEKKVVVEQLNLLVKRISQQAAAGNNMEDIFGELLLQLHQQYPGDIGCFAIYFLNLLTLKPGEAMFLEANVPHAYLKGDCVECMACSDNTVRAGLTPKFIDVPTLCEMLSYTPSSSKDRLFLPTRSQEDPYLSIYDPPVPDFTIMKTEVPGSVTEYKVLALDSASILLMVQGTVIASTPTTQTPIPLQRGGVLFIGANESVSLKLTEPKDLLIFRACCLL

Q: `COc1nsnc1N1CCOCC1` was tested. Which inhibition did it give?
A: -11.2% (inactive)

Q: With `c1ccc(CC2CCN(C3=Nc4cccc5cccc3c45)CC2)cc1` as the compound, how does the inhibition read?
A: 10.8% (inactive)

Q: Which inhibition does the source give for `COCCNC(=O)Cn1cc2c(n1)CCC(C)C2` (centres undefined) here?
A: 4.1% (inactive)

Q: With `O=c1[nH]ncc(N2CCCCC2)c1Cl` as the compound, how does the inhibition read?
A: 12.3% (inactive)

Q: `O=C1CCC(/C=C/c2ccccc2)=NN1Cc1ccc(F)cc1` was tested. Which inhibition did it give?
A: -0.5% (inactive)

Q: Which inhibition does the source give for `Cc1cc(-c2ccco2)n(-c2ccccc2)n1` here?
A: 50.5% (active)

Q: For `Oc1ccccc1/C=N/Nc1cc(N2CCCC2)nc(N2CCCC2)n1`, which inhibition is on record?
A: 52% (active)

Q: How did the inhibition turn out when `CCOc1cc(-c2cc(N)n[nH]2)cc(OCC)c1OCC` was run?
A: 61.2% (active)

Q: With `CCCNC(=O)Cc1c(O)c2ccccc2[nH]c1=O` as the compound, how does the inhibition read?
A: 6.5% (inactive)

Q: Which inhibition does the source give for `COc1ccc(NC(C)=O)cc1NC(C)c1nc2sc(C)c(C)c2c(=O)[nH]1` (centres undefined) here?
A: 66.6% (active)

Q: With `CN(Cc1cc(=O)n2ccsc2n1)c1ccccc1` as the compound, how does the inhibition read?
A: -17.6% (inactive)

Q: Which inhibition does the source give for `C#CCNC(=O)C1=C[C@@H](c2ccc(C(F)(F)F)cc2)C[C@@H](OCCCCO)O1` here?
A: 38.5% (inactive)

Q: How did the inhibition turn out when `CCOCC(=O)Nc1nnc(COCC)s1` was run?
A: -1.8% (inactive)

Q: `O=c1c(-c2ccccc2)nc(-c2ccccc2)cn1O` was tested. Which inhibition did it give?
A: 3.4% (inactive)

Q: How did the inhibition turn out when `CN(C=[N+](C)C)c1cccc2c1C(=O)c1ccccc1C2=O` was run?
A: 39.3% (inactive)

Q: Which inhibition does the source give for `COc1cc(C)nc(N2CCC(C(=O)NC3CCCCC3)CC2)n1` here?
A: 3.7% (inactive)

Q: Which inhibition does the source give for `Oc1ccc2cc(Br)ccc2c1CN1CCCC1` here?
A: 43.2% (inactive)

Q: Which inhibition does the source give for `CCOC(=O)C1CCN(c2cc(=O)n(-c3ccccc3Cl)c(=O)[nH]2)CC1` here?
A: -1.4% (inactive)

Q: With `O=C(c1cc(-c2ccco2)on1)N1CCN(c2ccccc2)CC1` as the compound, how does the inhibition read?
A: 53.3% (active)

Q: Which inhibition does the source give for `COc1cccc(CNC(=O)CCC2CCCN(C(=O)CCC(F)(F)F)C2)c1` (centres undefined) here?
A: 7.7% (inactive)

Q: For `N#Cc1c(NC(=O)c2ccccc2Cl)n(Cc2ccccc2)c2nc3ccccc3nc12`, which inhibition is on record?
A: 32.7% (inactive)

Q: With `Cc1nn(C)c(Oc2ccc(Cl)cc2)c1C(=O)Nc1ccc(F)cc1F` as the compound, how does the inhibition read?
A: 1.9% (inactive)

Q: `Cc1c(Cl)cccc1NC(=O)Nc1ccc(C(N)=O)cc1` was tested. Which inhibition did it give?
A: 3.7% (inactive)

Q: Which inhibition does the source give for `C=CCn1c(SCC(N)=O)nnc1-c1cccc(Br)c1` here?
A: 1% (inactive)

Q: With `Cc1[nH][nH]c(=O)c1C(c1cc([N+](=O)[O-])ccc1O)c1c(C)[nH][nH]c1=O` as the compound, how does the inhibition read?
A: 31.8% (inactive)

Q: With `Cc1noc(C)c1C(=O)N1CCN(Cc2ccc3c(c2)OCO3)CC1` as the compound, how does the inhibition read?
A: 6.8% (inactive)

Q: Which inhibition does the source give for `COc1cc(NC(=O)CSc2c3c(nc4ccccc24)CCC3)cc(OC)c1OC` here?
A: -3.7% (inactive)

Q: Which inhibition does the source give for `Cc1[nH][nH]c(=O)c1C(c1ccc(-c2ccc(Cl)c(Cl)c2)o1)c1c(C)[nH][nH]c1=O` here?
A: -45.1% (inactive)

Q: For `COc1cc2ccnc(Cc3cccc(OC)c3OC)c2cc1OC`, which inhibition is on record?
A: 44.9% (inactive)

Q: `COc1ccc(CN2CCCC(CNC(=O)c3ccc(F)cc3)C2)c(F)c1` (centres undefined) was tested. Which inhibition did it give?
A: -6% (inactive)

Q: How did the inhibition turn out when `COc1cc(C)ccc1OCCOCCOc1cccc2ccc(C)nc12` was run?
A: 8.5% (inactive)

Q: How did the inhibition turn out when `O=C(Nc1cccc2nsnc12)c1ccc(-c2cccc(Cl)c2)o1` was run?
A: 50.2% (active)

Q: `COc1ccc(OC)c(-c2c3cc(O)c(=O)cc-3oc3cc(O)c(O)cc23)c1` was tested. Which inhibition did it give?
A: 55.4% (active)

Q: How did the inhibition turn out when `Cc1ccc(C)n1-c1ccc(C(=O)O)cc1` was run?
A: 0.2% (inactive)

Q: With `Cc1c2c(nc3c(C(=O)NC4CC4)cnn13)CCCC2` as the compound, how does the inhibition read?
A: -0.9% (inactive)

Q: Which inhibition does the source give for `CC1(C)CC(=O)C(/C=N/c2ccccn2)=C(O)C1` here?
A: -6.9% (inactive)

Q: For `COc1cc(OC)c(-c2nnc3n(CCc4ccccc4)c(=O)c4ccccc4n23)cc1OC`, which inhibition is on record?
A: 10.4% (inactive)

Q: Which inhibition does the source give for `COc1cccc2c(=O)c(SC(F)(F)C(F)C(F)(F)F)c(C)[nH]c12` (centres undefined) here?
A: 6.8% (inactive)

Q: Which inhibition does the source give for `CCN(CC)c1ccc(NC(=S)NC(=O)Cc2ccccc2)cc1` here?
A: 50.1% (active)

Q: For `CN(CCO)c1cc(N2CCC3(CC2)OCCO3)c2nonc2c1[N+](=O)[O-]`, which inhibition is on record?
A: 34.9% (inactive)

Q: Which inhibition does the source give for `CC(C)C1=CC(=NS(=O)(=O)c2cccc([N+](=O)[O-])c2)C=C(C(C)C)C1=O` here?
A: 59.4% (active)

Q: For `Cc1cccc(C)c1N=Cc1c(C(F)(F)F)[nH][nH]c1=O`, which inhibition is on record?
A: 0.2% (inactive)

Q: How did the inhibition turn out when `O=C1C=C(Nc2ccc(O)cc2)CC(c2ccco2)C1` (centres undefined) was run?
A: 60.2% (active)

Q: How did the inhibition turn out when `Cc1[nH][nH]c(=O)c1C(c1c(C)[nH][nH]c1=O)c1cn(Cc2ccc(Cl)c(Cl)c2)c2ccccc12` was run?
A: 58% (active)

Q: Which inhibition does the source give for `O=C(N=Nc1c(O)[nH]c2ccccc12)c1cc(NS(=O)(=O)c2cccs2)cc(NS(=O)(=O)c2cccs2)c1` here?
A: -0.7% (inactive)

Q: Which inhibition does the source give for `COC(=O)CCCCC1SCC2NC(=O)NC21` (centres undefined) here?
A: -4.5% (inactive)

Q: `COc1ccc2nc3ccccc3nc2c1NC(=O)c1ccc(Cl)cc1Cl` was tested. Which inhibition did it give?
A: 17.8% (inactive)

Q: With `NC(=O)C1(N2CCCCC2)CCN(Cc2ccc(F)cc2)CC1` as the compound, how does the inhibition read?
A: 1.7% (inactive)

Q: With `O=C(O)CCCN1C(=O)/C(=C/c2ccc(-c3nc4ccccc4s3)o2)SC1=S` as the compound, how does the inhibition read?
A: -50.1% (inactive)

Q: With `Fc1ccc(-n2nnc(-c3cccnc3)n2)cc1` as the compound, how does the inhibition read?
A: -1.8% (inactive)

Q: Which inhibition does the source give for `NC(=O)NC(=O)CC1S/C(=N/N=C2/NC(=O)CS2)NC1=O` (centres undefined) here?
A: 24.9% (inactive)

Q: With `O=C(c1cncc(Br)c1)N1CCN(c2ccc(N3CCOCC3)nn2)CC1` as the compound, how does the inhibition read?
A: 4.8% (inactive)

Q: `Cc1ccccc1Nc1nnc(SCC(=O)NC(=O)Nc2ccc3c(c2)OCCO3)s1` was tested. Which inhibition did it give?
A: 3.7% (inactive)

Q: Which inhibition does the source give for `O=C(NC1=NCCS1)c1ccccc1OCc1ccc(F)cc1` here?
A: 1.4% (inactive)

Q: How did the inhibition turn out when `C(=N\Nc1ccccn1)/c1ccc(N2CCOCC2)cc1` was run?
A: 23.5% (inactive)

Q: `N#CC1=C2SCN(Cc3ccccc3)CN2C(=O)CC1c1ccccc1F` (centres undefined) was tested. Which inhibition did it give?
A: 52.1% (active)

Q: Which inhibition does the source give for `COCCOC(=O)C1=C(C)N=C2SCCC(=O)N2C1c1cccc(Br)c1` (centres undefined) here?
A: 1.8% (inactive)

Q: Which inhibition does the source give for `O=C(NC(c1ccc(Cl)cc1)c1cc(Cl)c2cccnc2c1O)c1cccnc1` (centres undefined) here?
A: 2.3% (inactive)

Q: How did the inhibition turn out when `COc1ccc(/C(N)=N/OC(=O)COc2ccccc2Cl)cc1` was run?
A: 6.3% (inactive)

Q: With `CCN(C(=O)CN1CCN(c2ccccc2)CC1)c1c(N)n(Cc2ccccc2)c(=O)[nH]c1=O` as the compound, how does the inhibition read?
A: 7.8% (inactive)

Q: How did the inhibition turn out when `CCOP(=O)(OCC)C(Nc1ccccn1)c1ccccc1` (centres undefined) was run?
A: -3.9% (inactive)

Q: Which inhibition does the source give for `CCCN1C(=O)C(O)(C/C(C)=N/O)c2ccccc21` (centres undefined) here?
A: 3.5% (inactive)

Q: For `CCN(CCO)c1ccc(NC(=S)Nc2cccc(S(=O)(=O)N(C)C)c2)cc1`, which inhibition is on record?
A: 54.1% (active)

Q: With `COc1ccc(OCC(=O)Nn2c(-c3ccc(C)cc3)nc3ccccc3c2=O)cc1` as the compound, how does the inhibition read?
A: 12.7% (inactive)

Q: How did the inhibition turn out when `O=C(O/N=C\c1ccc(N2CCOCC2)c([N+](=O)[O-])c1)c1ccc(F)cc1` was run?
A: 8% (inactive)

Q: `COc1cc(N2CCCC2)c(OC)cc1/C=C(/C#N)c1cccc(F)c1` was tested. Which inhibition did it give?
A: 11.2% (inactive)

Q: How did the inhibition turn out when `O=C(NC(Cc1c[nH]c2ccccc12)C(=O)NCCCN1CCOCC1)c1cccs1` (centres undefined) was run?
A: 11.4% (inactive)

Q: Which inhibition does the source give for `CS(=O)(=O)N(Cc1ccccc1)c1ccc(C(=O)N2CCOCC2)cc1` here?
A: 11.2% (inactive)

Q: With `COc1cc(CN2CCC(C(=O)N3CCN(c4ccccc4F)CC3)CC2)cc(OC)c1O` as the compound, how does the inhibition read?
A: 53.7% (active)
